Measured values reported in PubChem BioAssay (NCATS).
“And” between values parts separate entries of the source, which are not always exact repeats. Equal entries are not always repeated. Records with an inconclusive call do not appear. The source made the active and inactive calls. Unless noted, calls follow the shape of the dose curve; as a rule, active = well fitted curve in the direction sought with a large enough effect; inconclusive = small, poorly fitted or top-dose-only effect, or another doubt; inactive = no such curve, though single readings can be large; an effect the other way counts as inactive or inconclusive.

How the values were obtained:
[1] = biological target: Cellular tumor antigen p53 (Homo sapiens) (UniProt P04637); test: Primary qHTS for small molecule compounds that upregulate eGFP-tagged delta133p53alpha (in N-terminal) cells. (AID 2060322); conditions: NCI-H358 eGFP-delta133p53alpha fluorescence, 24 h; activation: stronger effect = higher value;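 also: cells pre-induced with doxycycline then dosed without doxycycline; series mostly up to about 56 µM; 0% = DMSO vehicle and 100% = reference activator; nearly all actives have a fitted effect of over 75% in size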
Sequence of Cellular tumor antigen p53 (Homo sapiens) (P04637 whole entry, looked up): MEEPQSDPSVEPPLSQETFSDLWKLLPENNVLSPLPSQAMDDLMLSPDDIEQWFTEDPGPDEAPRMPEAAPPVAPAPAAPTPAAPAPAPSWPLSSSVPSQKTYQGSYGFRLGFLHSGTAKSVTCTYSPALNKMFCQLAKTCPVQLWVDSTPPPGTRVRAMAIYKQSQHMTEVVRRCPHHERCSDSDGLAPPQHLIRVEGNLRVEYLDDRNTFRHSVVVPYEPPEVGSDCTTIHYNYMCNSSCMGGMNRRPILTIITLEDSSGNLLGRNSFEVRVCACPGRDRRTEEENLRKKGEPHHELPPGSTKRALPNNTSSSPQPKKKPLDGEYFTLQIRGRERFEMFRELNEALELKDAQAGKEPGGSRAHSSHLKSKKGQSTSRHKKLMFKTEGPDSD
Outline: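 NCI-H358 cells pre-induced 24 h with 10 ng/ml doxycycline for eGFP-delta133p53alpha, plated dox-free and exposed 24 h at 37C to titrated compounds. Fixed, Hoechst-stained; gated GFP peak intensity by laser scanning cytometry, normalized to DMSO (0%) and 57.5 uM 5-azacytidine (100%).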

[2] = biological target: Cellular tumor antigen p53 (Homo sapiens) (UniProt P04637); test: Primary qHTS for small molecule compounds that upregulate eGFP-tagged delta133p53alpha (in C-terminal) cells. (AID 2060324);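 also: 0% = DMSO wells and 100% = 57.5 µM 5-azacytidine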
Outline: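 Concentration-response screen: compounds titrated onto pre-induced NCI-H358 D133p53a-eGFP cells, incubated one day, fixed with 3.5% PFA. Per-cell GFP peak intensity was gated, then normalized against intraplate controls.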

[3] = biological target: Aldehyde dehydrogenase, mitochondrial (Homo sapiens) (UniProt P05091); test: qHTS for Inhibitors of the Aldehyde Dehydrogenase Family (ALDH2) Validation screens (AID 2061302; active = well fitted inhibition curve with a large enough effect; title and protocol of this record describe different tests; also: potency is read from the fitted curve at half-maximal effect)
[4] = BET inhibitor-based combinations targeting novel dependencies in MECOM-rearranged (r) AML: SET-2 cell line (AID 2202231); conditions: SET-2 AML cells viability, CellTiter-Glo luminescence, 48 h; viability: stronger effect = lower value, concentration not given here; also: nearly all actives have a fitted effect of over 35% in size; also: potency is read from the fitted curve at half-maximal effect;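 as to viability: plate controls were DMSO treated cells for no effect and wells without cells for full effect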
Outline: (§1)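 Luminescent ATP readout (CellTiter-Glo) after 48 hr drug exposure gives viability. Curves span 11 concentrations and are normalized to DMSO and empty wells. Activity is reported as area under the curve and its Z-transform within each cell line.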

[5] = BET inhibitor-based combinations targeting novel dependencies in MECOM-rearranged (r) AML: OCI-AML3 cell line (AID 2202232); conditions: Potency: OCI-AML3 viability; also: nearly all actives have a fitted effect of over 35% in size; also: potency is read from the fitted curve at half-maximal effect
Outline: as §1

[6] = BET inhibitor-based combinations targeting novel dependencies in MECOM-rearranged (r) AML: MV-4-11 cell line (AID 2202233); also: nearly all actives have a fitted effect of over 45% in size; also: potency is read from the fitted curve at half-maximal effect
Outline: (§2)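 Luminescent ATP readout (CellTiter-Glo, 15 min at room temperature) after 48 hr drug exposure gave viability. Dose-response curves, normalized to DMSO and empty-well controls, were summarized as area under the curve and its mean-centred Z-score.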

[7] = BET inhibitor-based combinations targeting novel dependencies in MECOM-rearranged (r) AML: HNT-34 cell line (AID 2202234); also: nearly all actives have a fitted effect of over 35% in size; also: potency is read from the fitted curve at half-maximal effect
Outline: as §2

[8] = BET inhibitor-based combinations targeting novel dependencies in MECOM-rearranged (r) AML: UCSD-AML1 cell line (AID 2202235); also: nearly all actives have a fitted effect of over 40% in size; also: potency is read from the fitted curve at half-maximal effect
Outline: as §2

[9] = BET inhibitor-based combinations targeting novel dependencies in MECOM-rearranged (r) AML: AML-191 cell line (AID 2202236; also: nearly all actives have a fitted effect of over 35% in size; also: potency is read from the fitted curve at half-maximal effect)
Outline: as §1

[10] = BET inhibitor-based combinations targeting novel dependencies in MECOM-rearranged (r) AML: AML-194 cell line (AID 2202237; also: nearly all actives have a fitted effect of over 40% in size; also: potency is read from the fitted curve at half-maximal effect)
Outline: as §1

[11] = biological target: Retinaldehyde dehydrogenase 3 (Homo sapiens) (UniProt P47895); test: qHTS for Inhibitors of the Aldehyde Dehydrogenase Family (ALDH1A3) Validation screen (AID 2061312); also: % is scaled to controls: 0 for no effect and ±100 for the full control effect; nearly all actives have a fitted effect of over 45% in size
[12] = biological target: Aldehyde dehydrogenase, mitochondrial (Homo sapiens) (UniProt P05091); test: qHTS for Inhibitors of the Aldehyde Dehydrogenase Family (ALDH2) Primary screen (AID 2061308);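 also: plate controls were vehicle for no effect and reference inhibitor for full effect; nearly all actives have a fitted effect of over 55% in size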
[13] = biological target: Retinaldehyde dehydrogenase 3 (Homo sapiens) (UniProt P47895); test: qHTS for Inhibitors of the Aldehyde Dehydrogenase Family (ALDH1A3) Primary screen (AID 2061315);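 also: plate controls were DMSO vehicle for no effect and reference inhibitor for full effect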
[14] = biological target: Aldehyde dehydrogenase, mitochondrial (Homo sapiens) (UniProt P05091); test: qHTS for Inhibitors of the Aldehyde Dehydrogenase Family (ALDH2) Confirmatory screens (AID 2061303; active = well fitted inhibition curve with a large enough effect; title and protocol of this record describe different tests; also: % is scaled to controls: 0 for no effect and ±100 for the full control effect; nearly all actives have a fitted effect of over 45% in size)
[15] = qHTS for Inhibitors of the Aldehyde Dehydrogenase Family (ALDH1A2, ALDH1A3, ALDH2, ALDH3A1) (AID 2061307); also: nearly all actives have a fitted effect of over 50% in size
[16] = biological target: Retinaldehyde dehydrogenase 3 (Homo sapiens) (UniProt P47895); test: qHTS for Inhibitors of the Aldehyde Dehydrogenase Family (ALDH1A3) Confirmatory screens (AID 2061311); also: nearly all actives have a fitted effect of over 60% in size; also: potency is read from the fitted curve at half-maximal effect
[17] = biological target: Aldehyde dehydrogenase 1A1 (Homo sapiens) (UniProt P00352); test: qHTS for Inhibitors of the Aldehyde Dehydrogenase Family (ALDH1A1) Confirmatory screens (AID 2061316); also: nearly all actives have a fitted effect of over 65% in size; also: potency is read from the fitted curve at half-maximal effect
[18] = biological target: Retinal dehydrogenase 2 (Homo sapiens) (UniProt O94788); test: qHTS for Inhibitors of the Aldehyde Dehydrogenase Family (ALDH1A2) Confirmation screens (AID 2061314); also: % is scaled to controls: 0 for no effect and ±100 for the full control effect; nearly all actives have a fitted effect of over 65% in size

NCCc1cnc[nH]1
active: Potency [6] 8.33 µM
inactive: activation [1] -5.21% and -25.1% and -31.8% | Potency [2] | Potency [3] | viability [4] 93.4% | Potency [5] | Potency [7] | Potency [8] | Potency [9] | Potency [10]

CC[C@H](C)C(=O)O[C@H]1CCC=C2C=C[C@H](C)[C@H](CC[C@@H]3C[C@@H](O)CC(=O)O3)[C@H]21
active: Potency [5] 11.8 µM
inactive: activation [1] -12.3% | Potency [2] | Potency [3] | Potency [11]

CC#C[C@]1(O)CC[C@H]2[C@@H]3CCC4=CC(=O)CCC4=C3[C@@H](c3ccc(N(C)C)cc3)C[C@@]21C
active: Potency [6] 23.5 µM | Potency [10] 18.6 µM
inactive: activation [1] 7.02% | Potency [2] | Potency [3] | Potency [11]

CN1C(C(=O)Nc2ccccn2)=C(O)c2ccccc2S1(=O)=O
inactive: activation [1] -0.565% and -12.3% and -20.6% | Potency [2] | Potency [3] | viability [4] 105% | Potency [5] | Potency [6] | Potency [8] | Potency [9] | Potency [10]

COc1ccccc1N1CCN(CCN2C(=O)CC3(CCCC3)CC2=O)CC1
inactive: Potency [12] | Potency [13]

COc1ccc(/C=C/C(=O)Nc2ccccc2C(=O)O)cc1OC
inactive: Potency [13]

CNCCCC12CCC(c3ccccc31)c1ccccc12
active: Potency [5] 18.6 µM | Potency [6] 29.5 µM | Potency [9] 23.5 µM | Potency [10] 26.3 µM
inactive: activation [1] -7.08% and 22.3% and 47.4% | Potency [3] | Potency [12] | Potency [11] | Potency [13]

Clc1ccc(Cn2c(CN3CCCC3)nc3ccccc32)cc1
inactive: activation [1] -13.4% and 2.33% and -45.4% | Potency [3] | Potency [12] | Potency [11] | Potency [13]
active: Potency [4] 20.9 µM | Potency [6] 20.9 µM | Potency [8] 20.9 µM | Potency [9] 18.6 µM | Potency [10] 20.9 µM

O=C(/C=C/c1ccc(O)cc1)c1ccc(O)cc1O
inactive: activation [1] -26.4% | Potency [3] | Potency [14] | Potency [8]
active: Potency [15] 1.2 µM | Potency [16] 0.504 µM | Potency [17] 3.18 µM | Potency [7] 9.34 µM

O=c1c(-c2ccc(O)cc2)coc2cc(OC3O[C@H](CO)[C@H](O)[C@H](O)[C@H]3O)cc(O)c12 (stereo not given in full)
inactive: activation [1] 21%
active: Potency [3] 44.7 µM

Nc1ncnc2c1c(-c1ccc(Oc3ccccc3)cc1)cn2C1CCCC1
inactive: activation [1] -45.6% | Potency [3] | Potency [12] | Potency [11] | Potency [13]

O=C1c2ccccc2C(=O)c2c(NCCc3ccc(O)cc3)ccc(NCCc3ccc(O)cc3)c21
inactive: activation [1] -13.7% | Potency [3]

OCC1O[C@H]([S-])[C@H](O)[C@@H](O)[C@@H]1O.[Au+] (stereo not given in full)
active: Potency [15] 2.83 µM
inactive: activation [1] 21.8% | Potency [3] | Potency [14] | Potency [17]

CCOC(=O)CSc1nc2c(sc3ccccc32)c(=O)n1CCCN1CCCC1
inactive: activation [1] 2.86% | Potency [3] | Potency [12] | Potency [11] | Potency [13]

O=C1NC(=O)C(c2ccccc2[N+](=O)[O-])=C1Nc1ccc(O)c(Cl)c1
active: Potency [6] 20.9 µM
inactive: activation [1] -20.1% and -30.9% | Potency [2]

Oc1cc(O)cc(/C=C/c2ccc(O)c(O)c2)c1
inactive: activation [1] 11.9% | Potency [2]
active: Potency [5] 10.5 µM | Potency [6] 10.5 µM | Potency [8] 18.6 µM

COc1ccc(Cl)cc1C(=O)NCCc1ccc(S(=O)(=O)NC(=O)NC2CCCCC2)cc1
inactive: activation [1] 3.95% and -3.34% and -19.4% | Potency [3] | Potency [12] | Potency [11] | Potency [13]

N#C/C(=C\c1ccc(-c2cc(Cl)ccc2Cl)o1)C(=O)Nc1cccc2ncccc12
inactive: activation [1] -37.8% | Potency [3]

Cc1ccc(O)c(N=Nc2ccccc2)n1
inactive: activation [1] 34% | Potency [3]

CN1CCN(CC(=O)N2c3ccccc3C(=O)Nc3cccnc32)CC1
inactive: activation [1] -10% and 3.74% | Potency [3] | Potency [14] | Potency [15] | Potency [16] | Potency [18] | Potency [17]

CC1=C(/C=C/C(C)=C/C=C/C(C)=C\C(=O)O)C(C)(C)CCC1
inactive: activation [1] -30.1% | Potency [2] | viability [4] 102% | Potency [8] | Potency [10]
active: Potency [5] 0.742 µM

C=CCn1c(=O)c2c(nc(-c3ccc(S(=O)(=O)O)cc3)n2C)n(C)c1=O
inactive: activation [1] -9.98% | Potency [3]

O=C(O)Cc1c[nH]c2ccc(O)cc12
inactive: activation [1] 8.12% | Potency [3]

CCCNC(=O)NS(=O)(=O)c1ccc(Cl)cc1
inactive: activation [1] -9.6% and 2.39% and -46.5% | Potency [3] | Potency [12] | Potency [11] | Potency [13]

Clc1ccc(N2CCN(Cc3c[nH]c4ncccc34)CC2)cc1
inactive: activation [1] -17.7% | Potency [3]
